Results published in PMC7862700, “An all-to-all approach to the identification of sequence-specific readers for epigenetic DNA modifications on cytosine”.

Key:
Assay in all cases: DAPPL (digital affinity profiling via proximity ligation, sequencing); 10 mM Tris-HCl pH 7.5, 50 mM NaCl, 1 mM DTT, 4% glycerol, room temperature, 30 min; GST-TFs on glutathione beads, 16-mer random dsDNA library, 0.1% formaldehyde crosslink after washing; high values mean tight binding
Settings in all cases: protein: recombinant; tags: N-terminal GST; dsDNA, one strand shown
FLI1 = molecular target: T1, FLI1 (Homo sapiens, UniProt Q01543 1-452)
T1 sequence: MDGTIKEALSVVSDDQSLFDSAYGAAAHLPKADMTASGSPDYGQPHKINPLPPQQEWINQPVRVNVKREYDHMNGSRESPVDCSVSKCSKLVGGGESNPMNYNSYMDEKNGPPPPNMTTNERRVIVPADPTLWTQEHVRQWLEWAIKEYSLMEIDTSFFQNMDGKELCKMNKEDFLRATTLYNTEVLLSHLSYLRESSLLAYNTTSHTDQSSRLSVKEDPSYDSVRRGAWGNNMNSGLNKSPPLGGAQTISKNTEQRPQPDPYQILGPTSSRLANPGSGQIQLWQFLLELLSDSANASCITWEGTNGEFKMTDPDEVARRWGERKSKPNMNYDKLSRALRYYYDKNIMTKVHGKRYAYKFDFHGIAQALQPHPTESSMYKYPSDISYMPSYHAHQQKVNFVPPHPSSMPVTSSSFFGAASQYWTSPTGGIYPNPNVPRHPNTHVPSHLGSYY
In short: (§1)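 Binding signal is defined as a hexamer's read frequency for one factor over its frequency for the tag-only sample. To obtain reads, GST-fused human transcription factors were expressed in yeast, captured on glutathione beads, barcoded with DNA and pooled with that sample. Pools met 200 nmole of a 16-mer random double-stranded DNA library in Tris/NaCl/DTT/glycerol buffer for 30 min at room temperature before washing, 0.1% formaldehyde crosslinking, proximity ligation (BsaI/T4 ligase, 1 h, 37 °C), PCR and Illumina NextSeq500 sequencing.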

SPIB = SPIB (Homo sapiens, UniProt Q01892 1-262)
SPIB, sequence (Q01892 whole entry): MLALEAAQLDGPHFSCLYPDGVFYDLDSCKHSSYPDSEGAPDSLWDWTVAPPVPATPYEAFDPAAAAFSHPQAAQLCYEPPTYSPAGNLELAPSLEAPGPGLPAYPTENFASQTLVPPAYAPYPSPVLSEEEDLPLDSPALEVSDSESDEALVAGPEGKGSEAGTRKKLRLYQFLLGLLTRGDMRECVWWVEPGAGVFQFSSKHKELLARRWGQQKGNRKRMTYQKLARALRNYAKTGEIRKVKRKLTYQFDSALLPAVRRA
In short: as §1

ELK3 = molecular target: T2, ELK3 (Homo sapiens, UniProt P41970 1-407)
T2 sequence: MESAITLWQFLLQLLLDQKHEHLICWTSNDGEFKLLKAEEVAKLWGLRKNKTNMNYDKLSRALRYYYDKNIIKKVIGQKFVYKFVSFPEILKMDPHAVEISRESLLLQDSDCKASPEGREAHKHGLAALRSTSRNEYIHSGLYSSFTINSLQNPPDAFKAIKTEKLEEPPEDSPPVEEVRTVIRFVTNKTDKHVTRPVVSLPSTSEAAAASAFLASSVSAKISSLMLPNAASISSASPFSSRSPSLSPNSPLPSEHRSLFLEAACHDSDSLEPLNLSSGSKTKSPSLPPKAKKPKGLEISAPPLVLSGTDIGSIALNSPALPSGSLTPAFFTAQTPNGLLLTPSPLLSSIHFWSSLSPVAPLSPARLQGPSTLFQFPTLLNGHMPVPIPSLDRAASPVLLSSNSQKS
In short: as §1

ELF4 = ELF4 (Homo sapiens, UniProt Q99607 1-663)
ELF4, sequence (Q99607 whole entry): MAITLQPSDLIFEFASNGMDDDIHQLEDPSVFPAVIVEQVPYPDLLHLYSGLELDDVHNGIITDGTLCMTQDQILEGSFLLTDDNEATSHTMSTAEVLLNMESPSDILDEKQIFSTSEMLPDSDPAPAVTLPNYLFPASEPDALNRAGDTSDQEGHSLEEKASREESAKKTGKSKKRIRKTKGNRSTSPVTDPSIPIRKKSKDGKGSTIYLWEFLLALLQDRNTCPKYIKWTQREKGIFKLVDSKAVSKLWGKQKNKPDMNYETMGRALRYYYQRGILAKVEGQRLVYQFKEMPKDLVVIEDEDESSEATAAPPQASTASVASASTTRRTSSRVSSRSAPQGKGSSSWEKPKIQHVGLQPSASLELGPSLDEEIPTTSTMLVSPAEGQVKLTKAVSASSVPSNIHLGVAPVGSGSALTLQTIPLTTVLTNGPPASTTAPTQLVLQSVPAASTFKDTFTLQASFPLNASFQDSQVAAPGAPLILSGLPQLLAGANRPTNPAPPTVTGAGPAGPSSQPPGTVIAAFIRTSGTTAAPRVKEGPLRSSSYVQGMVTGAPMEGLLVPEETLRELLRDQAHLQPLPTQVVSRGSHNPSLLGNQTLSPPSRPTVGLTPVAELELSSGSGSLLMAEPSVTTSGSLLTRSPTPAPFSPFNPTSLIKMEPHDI
In short: as §1

ELK4 = molecular target: T3, ELK4 (Homo sapiens, UniProt P28324-2 1-405)
T3 sequence: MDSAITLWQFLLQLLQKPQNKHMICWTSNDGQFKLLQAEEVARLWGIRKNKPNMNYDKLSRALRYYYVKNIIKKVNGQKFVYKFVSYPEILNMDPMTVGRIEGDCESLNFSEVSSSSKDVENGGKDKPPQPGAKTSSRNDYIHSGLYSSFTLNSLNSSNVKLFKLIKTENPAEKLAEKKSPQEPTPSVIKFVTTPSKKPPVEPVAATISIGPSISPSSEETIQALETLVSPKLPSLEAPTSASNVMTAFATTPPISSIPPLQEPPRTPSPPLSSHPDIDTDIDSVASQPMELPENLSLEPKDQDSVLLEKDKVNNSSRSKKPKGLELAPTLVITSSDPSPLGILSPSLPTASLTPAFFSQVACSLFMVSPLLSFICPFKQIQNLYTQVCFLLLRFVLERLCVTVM
In short: as §1

ETV2 = molecular target: T4, ETV2 (Homo sapiens, UniProt O00321 1-342)
T4 sequence: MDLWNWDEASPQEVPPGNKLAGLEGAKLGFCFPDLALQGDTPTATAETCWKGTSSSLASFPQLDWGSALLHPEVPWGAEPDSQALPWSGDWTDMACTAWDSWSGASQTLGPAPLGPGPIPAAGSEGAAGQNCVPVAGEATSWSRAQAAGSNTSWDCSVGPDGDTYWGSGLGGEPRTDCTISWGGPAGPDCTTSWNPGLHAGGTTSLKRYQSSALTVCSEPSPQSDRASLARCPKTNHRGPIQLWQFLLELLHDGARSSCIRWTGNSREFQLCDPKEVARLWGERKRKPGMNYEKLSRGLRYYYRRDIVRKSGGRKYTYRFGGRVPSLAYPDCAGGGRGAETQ
In short: as §1

CRX = CRX (Homo sapiens, UniProt O43186 1-299)
CRX, sequence (O43186 whole entry): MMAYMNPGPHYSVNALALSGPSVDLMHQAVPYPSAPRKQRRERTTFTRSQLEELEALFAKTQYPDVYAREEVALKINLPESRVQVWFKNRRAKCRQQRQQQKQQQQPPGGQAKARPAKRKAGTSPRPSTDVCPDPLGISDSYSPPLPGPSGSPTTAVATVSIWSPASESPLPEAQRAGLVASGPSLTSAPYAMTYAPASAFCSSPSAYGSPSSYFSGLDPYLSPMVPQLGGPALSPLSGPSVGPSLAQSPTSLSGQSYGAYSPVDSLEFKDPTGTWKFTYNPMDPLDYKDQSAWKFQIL
In short: as §1

ETV1 = ETV1 (Homo sapiens, UniProt P50549 1-477)
ETV1, sequence (P50549 whole entry): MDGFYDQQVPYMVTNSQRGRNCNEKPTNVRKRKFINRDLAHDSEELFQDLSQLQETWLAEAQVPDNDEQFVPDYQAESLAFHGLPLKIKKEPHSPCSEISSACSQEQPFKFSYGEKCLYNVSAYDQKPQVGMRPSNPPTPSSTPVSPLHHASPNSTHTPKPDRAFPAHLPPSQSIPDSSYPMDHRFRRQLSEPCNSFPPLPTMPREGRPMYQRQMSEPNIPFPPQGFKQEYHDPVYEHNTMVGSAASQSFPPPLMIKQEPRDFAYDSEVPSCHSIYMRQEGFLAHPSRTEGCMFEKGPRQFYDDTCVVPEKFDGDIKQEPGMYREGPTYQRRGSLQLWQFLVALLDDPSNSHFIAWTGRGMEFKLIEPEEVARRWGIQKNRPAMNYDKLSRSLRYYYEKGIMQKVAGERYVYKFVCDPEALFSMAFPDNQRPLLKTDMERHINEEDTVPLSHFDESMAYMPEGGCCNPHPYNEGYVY
In short: as §1

ETV3L = molecular target: T5, ETV3L (Homo sapiens, UniProt Q6ZN32 1-361)
T5 sequence: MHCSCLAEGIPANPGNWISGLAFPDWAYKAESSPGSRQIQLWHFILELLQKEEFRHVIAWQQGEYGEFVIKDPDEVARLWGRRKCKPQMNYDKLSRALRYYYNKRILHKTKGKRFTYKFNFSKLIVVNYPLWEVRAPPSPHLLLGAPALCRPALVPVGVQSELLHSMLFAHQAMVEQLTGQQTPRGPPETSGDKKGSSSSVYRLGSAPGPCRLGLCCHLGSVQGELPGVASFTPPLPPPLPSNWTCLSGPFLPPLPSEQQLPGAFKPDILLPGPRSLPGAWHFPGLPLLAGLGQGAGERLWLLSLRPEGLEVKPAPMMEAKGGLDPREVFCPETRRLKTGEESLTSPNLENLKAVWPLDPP
In short: as §1

ETV3 = molecular target: T6, ETV3 (Homo sapiens, UniProt P41162-2 1-143)
T6 sequence: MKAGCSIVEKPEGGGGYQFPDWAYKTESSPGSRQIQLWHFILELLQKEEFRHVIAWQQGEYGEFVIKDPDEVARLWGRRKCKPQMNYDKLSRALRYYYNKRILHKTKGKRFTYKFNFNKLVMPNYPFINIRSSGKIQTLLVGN
In short: as §1

## CAAGCT
FLI1
  binding signal: 1.05 fold enrichment (6-mer frequency, TF over GST control)
SPIB
  binding signal: 1.04 fold enrichment (6-mer frequency, TF over GST control)
ELK3
  binding signal: 1.03 fold enrichment (6-mer frequency, TF over GST control)
ELF4
  binding signal: 1.02 fold enrichment (6-mer frequency, TF over GST control)
ELK4
  binding signal: 1.13 fold enrichment (6-mer frequency, TF over GST control)
ETV2
  binding signal: 1.02 fold enrichment (6-mer frequency, TF over GST control)
CRX
  binding signal: 1.1 fold enrichment (6-mer frequency, TF over GST control)
ETV1
  binding signal: 1.04 fold enrichment (6-mer frequency, TF over GST control)
ETV3L
  binding signal: 1.05 fold enrichment (6-mer frequency, TF over GST control)
ETV3
  binding signal: 1.02 fold enrichment (6-mer frequency, TF over GST control)
